{
  "source": "PubChem BioAssay (NCI)",
  "note": "Values joined by “and” are separate entries in the source; they are usually repeats but may differ in a detail not shown here. Identical values can stand only once. Compounds without any hit were thinned out: in the full panel of roughly 83,000, 20% have a hit.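 Single-concentration screen, 48 h exposure, 96-well plates. Endpoint: percent growth. Below 10 = active.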 Values without a mark were called inactive. Active and inactive are the calls of the source.",
  "data": [
    {"tested_on": "MDA-MB-468 breast", "assay": "NCI-60 one-dose screen, 48 h (100 = growth as untreated, 0 = no growth, -100 = all killed)", "settings": "10 µM unless noted", "values": [
      {"smiles": "CC(C)C[C@@H](C(=O)N[C@H](C(=O)OC1CCCC1)c1ccccc1)[C@H](O)C(=O)NO", "growth": "16.9%"},
      {"smiles": "CC1OS(=O)OC1C", "note": "(centres undefined)", "growth": "96.4% and 96.2%"},
      {"smiles": "COc1cc2c(c(OC)c1O)C(=O)C(OC)C(c1ccc(O)c(O)c1)O2", "note": "(centres undefined)", "growth": "7.99% (active)"},
      {"smiles": "CSC(SC)=C(C#N)c1nc2ccccc2s1", "growth": "43.8%"}
    ]}
  ]
}
